Data published in PubChem BioAssay (Tox21).
Values joined by “and” are separate entries in the source; they are usually repeats but may differ in a detail not shown here. Identical values can stand only once. Records with an inconclusive call do not appear. Some structures have more than one record in an assay (separate samples or runs), and their calls can disagree. Active and inactive are the calls of the source. Unless noted, calls follow the shape of the dose curve; as a rule, active = well fitted curve in the direction sought with a large enough effect in the repeat runs; inconclusive = weak or mixed curves; inactive = no such curve, though single readings can be large; an effect the other way counts as inactive or inconclusive.

Assays:
[1] = qHTS assay to identify small molecule agonists of the RXR signaling pathway - cell viability counter screen (AID 1159529);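 also: HEK 293T cells carrying an RXR-alpha UAS beta-lactamase reporter; nearly all actives have a fitted effect of over 50% in size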
Procedure, shortened: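 Steps: seed RXR-alpha-UAS-bla HEK 293T cells in assay medium containing 2% charcoal-stripped FBS; incubate 5 hr; add compounds in DMSO; incubate 16 hr at 37 C; after the bla read, add CellTiter-Glo and read luminescence at 30 min.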

[2] = qHTS assay to identify small molecule antagonists of the retinoid acid receptor (RAR) signaling pathway - cell viability counter screen (AID 1159551); also: nearly all actives have a fitted effect of over 35% in size
Procedure, shortened: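 ATP-based viability, C3RL4 cells, 6 h at 37 C with 1 uM final retinol co-added after compound; luminescence read 30 min post CellTiter-Glo, RT.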

[3] = qHTS assay to identify small molecule antagonists of the retinoic acid receptor (RAR) signaling pathway (AID 1159552; also: nearly all actives have a fitted effect of over 50% in size)
Procedure, shortened: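 Retinol at 1 uM final stimulated RARE-luciferase expression in C3RL4 cells exposed to test compounds for 6 hr at 37 C. Reduced luminescence, read 30 min after detection reagent, indicated pathway antagonism.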

[4] = qHTS assay to identify small molecule agonists of the retinoic acid receptor (RAR) signaling pathway (AID 1159553); conditions: C3RL4 RARE luciferase reporter, agonist, 6 h; activation: at 73.3 µM (top of the series) unless noted; also: potency is read from the fitted curve at half-maximal effect
Procedure, shortened: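 Quantitative high-throughput format: the Tox21 10K library was tested on C3RL4 RARE-luciferase cells for 6 hr at 37 C and 5% CO2, with luminescence measured after a 30 min room-temperature reagent step.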

[5] = target: Luciferin 4-monooxygenase (Photinus pyralis) (UniProt P08659); assay: qHTS assay to identify small molecule inhibitors of firefly luciferase (AID 1224835); also: nearly all actives have a fitted effect of over 25% in size; also: potency is read from the fitted curve at half-maximal effect
Procedure, shortened: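 Quantitative HTS format; KM concentrations of both substrates. Purified P. pyralis FLuc activity quantified from luminescence images.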

[6] = qHTS assay to identify small molecule agonists of the constitutive androstane receptor (CAR) signaling pathway - cell viability counter screen (AID 1224836); also: nearly all actives have a fitted effect of over 45% in size; also: potency is read from the fitted curve at half-maximal effect
Procedure, shortened: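 Cells were seeded and incubated 4 hrs. Compounds were added across 15 concentrations together with PK11195 at 0.75 uM final. Plates were incubated 23 hrs at 37 C. CellTiter-Fluor was added and fluorescence measured.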

[7] = qHTS assay to identify small molecule antagonists of the constitutive androstane receptor (CAR) signaling pathway - cell viability counter screen (AID 1224837); also: nearly all actives have a fitted effect of over 45% in size; also: potency is read from the fitted curve at half-maximal effect
Procedure, shortened: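 Cells are seeded, rested 4 hr at 37 C/5% CO2, dosed with compound (15-point series) and 50 nM CITCO, incubated a further 23 hr, and then CellTiter-Fluor reagent is added before fluorescence is read. The line is HepG2 with stable hCAR and CYP2B6-2.2kb.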

[8] = qHTS assay to identify small molecule antagonists of the estrogen related receptor signaling pathway with the pleiotropic PPARgamma coactivator (PGC) from Tox21 10K library - cell viability counter screen (AID 1224840; active = well fitted cell-killing curve with a large enough effect in the repeat runs, not every such curve was filed as active; also: nearly all actives have a fitted effect of over 40% in size; also: potency is read from the fitted curve at half-maximal effect)
Procedure, shortened: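 Cell viability is measured by CellTiter-Fluor fluorescence in PGC/ERR cells that receive compounds after a 6-hour attachment period and are then incubated 17.5 hours at 37 C.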

[9] = qHTS assay to identify small molecule antagonists of the estrogen related receptor signaling pathway with the pleiotropic PPARgamma coactivator (PGC) from Tox21 10K library (AID 1224841; call rule not given here; also: actives are mostly falling curves and most rising ones were filed inactive; nearly all actives have a fitted effect of over 50% in size; also: potency is read from the fitted curve at half-maximal effect)
Procedure, shortened: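 Cells stably carrying the PGC/ERR reporter, seeded at 2,000 per well, received pin-transferred compounds 6 h post-plating. Exposure lasted 18 h at 37 C. Signal: One-Glo luminescence.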

[10] = qHTS assay to identify small molecule agonists of the estrogen related receptor signaling pathway with the pleiotropic PPARgamma coactivator (PGC) from Tox21 10K library (AID 1224842); also: nearly all actives have a fitted effect of over 15% in size
Procedure, shortened: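 PGC/ERR reporter cells (NTP line) were seeded 2,000 per well, rested 6 h at 37 C/5% CO2, then pin-dosed with compounds in DMSO for 18 h at 37 C; luciferase read by One-Glo luminescence after 30 min at room temperature.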

[11] = target: Thyrotropin receptor (Homo sapiens) (UniProt P16473); assay: qHTS assay to identify small molecule agonists of the thyroid stimulating hormone receptor (TSHR) signaling pathway (AID 1224843; calls by dose curve; also: nearly all actives have a fitted effect of over 45% in size)
Procedure, shortened: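 Using 15 concentrations per compound in triplicate, cAMP production was monitored in TSHR-HEK293 cells after 30 min compound incubation at RT; HTRF reagents followed, with fluorescence intensity recorded after 1 h.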

[12] = qHTS assay to identify small molecule agonists of the hypoxia (HIF-1) signaling pathway - cell viability counter screen (AID 1224844; calls by dose curve; also: nearly all actives have a fitted effect of over 50% in size)
Procedure, shortened: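 Viability counter screen: HRE-bla ME-180 cells plated 5 hrs before compound addition, treated 17 hrs at 37C and 5% CO2, then CellTiter-Glo added after the FRET reporter read; luminescence after 30 min.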

[13] = qHTS assay to identify small molecule antagonists of the estrogen related receptor (ERR) signaling pathway from Tox21 library - cell viability counter screen (AID 1224834); also: nearly all actives have a fitted effect of over 30% in size; also: potency is read from the fitted curve at half-maximal effect
Procedure, shortened: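 Compounds in DMSO were pinned onto ERR cells that had been incubated for 6 h, and the plates were held at 37 C for 17.5 h. CellTiter-Fluor reagent was then added and fluorescence was measured after 30 min.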

[14] = target: Nuclear receptor subfamily 1 group I member 3 (Homo sapiens) (UniProt Q14994); assay: qHTS assay to identify small molecule antagonists of the constitutive androstane receptor (CAR) signaling pathway (AID 1224838);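 also: HepG2 cells stably expressing hCAR with CYP2B6 luciferase reporter stimulated by CITCO; nearly all actives have a fitted effect of over 40% in size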; also: potency is read from the fitted curve at half-maximal effect
Procedure, shortened: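 Luminescence from a CYP2B6-2.2kb promoter reporter in hCAR-expressing HepG2 cells reflects CAR signaling. Cells received compounds at 15 concentrations and 50 nM CITCO (final), then incubated 24 h at 37 C/5% CO2.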

[15] = target: Nuclear receptor subfamily 1 group I member 3 (Homo sapiens) (UniProt Q14994); assay: qHTS assay to identify small molecule agonists of the constitutive androstane receptor (CAR) signaling pathway (AID 1224839);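 also: HepG2 cells stably carrying human CAR and a CYP2B6 luciferase reporter; nearly all actives have a fitted effect of over 15% in size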
Procedure, shortened: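 Cells were plated and incubated 4 hrs, then dosed with compounds at 15 concentrations. PK11195 was added to 0.75 uM final. After 24 hrs at 37 C, luciferase luminescence was measured.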

[16] = qHTS assay to identify small molecule antagonists of the estrogen related receptor (ERR) signaling pathway - cell viability counter screen (AID 1224818);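 also: viability measured after 17.5 h of compound exposure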
Procedure, shortened: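 Quantitative high-throughput viability counter screen in ERR cells. Compounds (DMSO) incubated 17.5 h at 37 C; read-out was CellTiter-Fluor fluorescence.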
% is scaled to controls: 0 for no effect and ±100 for the full control effect.

Chain of Nuclear receptor subfamily 1 group I member 3 (Homo sapiens) (Q14994 whole entry, looked up): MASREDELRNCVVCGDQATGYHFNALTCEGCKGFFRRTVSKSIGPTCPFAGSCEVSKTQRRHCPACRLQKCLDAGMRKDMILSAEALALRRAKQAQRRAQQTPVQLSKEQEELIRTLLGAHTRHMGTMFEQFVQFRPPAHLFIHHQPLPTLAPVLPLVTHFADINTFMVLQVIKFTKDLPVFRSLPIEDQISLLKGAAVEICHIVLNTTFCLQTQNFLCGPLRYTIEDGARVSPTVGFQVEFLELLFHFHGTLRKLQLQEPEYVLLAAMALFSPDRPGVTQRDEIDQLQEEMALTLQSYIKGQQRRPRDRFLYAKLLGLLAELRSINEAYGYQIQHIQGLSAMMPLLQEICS
Chain of Thyrotropin receptor (Homo sapiens) (P16473 whole entry, looked up): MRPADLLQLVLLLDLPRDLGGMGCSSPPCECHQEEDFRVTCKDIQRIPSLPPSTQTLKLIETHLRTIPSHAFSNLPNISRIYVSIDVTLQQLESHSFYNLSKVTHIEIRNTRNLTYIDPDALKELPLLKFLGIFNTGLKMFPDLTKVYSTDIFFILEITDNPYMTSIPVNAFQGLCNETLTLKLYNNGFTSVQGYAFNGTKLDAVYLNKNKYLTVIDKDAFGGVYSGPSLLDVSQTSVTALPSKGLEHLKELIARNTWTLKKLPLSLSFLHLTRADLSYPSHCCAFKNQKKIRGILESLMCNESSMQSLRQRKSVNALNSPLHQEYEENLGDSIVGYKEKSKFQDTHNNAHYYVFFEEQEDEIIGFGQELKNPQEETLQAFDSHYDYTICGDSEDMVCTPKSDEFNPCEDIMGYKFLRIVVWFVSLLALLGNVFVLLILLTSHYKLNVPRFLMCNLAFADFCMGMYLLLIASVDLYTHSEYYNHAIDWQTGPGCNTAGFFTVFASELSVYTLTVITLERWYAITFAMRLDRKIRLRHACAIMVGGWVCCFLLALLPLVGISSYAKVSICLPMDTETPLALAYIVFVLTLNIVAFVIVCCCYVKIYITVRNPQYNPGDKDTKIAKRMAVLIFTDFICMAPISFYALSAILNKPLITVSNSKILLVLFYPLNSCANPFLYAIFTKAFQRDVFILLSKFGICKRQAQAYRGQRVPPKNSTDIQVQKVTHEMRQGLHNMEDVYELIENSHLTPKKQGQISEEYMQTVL
Chain of Luciferin 4-monooxygenase (Photinus pyralis) (P08659 whole entry, looked up): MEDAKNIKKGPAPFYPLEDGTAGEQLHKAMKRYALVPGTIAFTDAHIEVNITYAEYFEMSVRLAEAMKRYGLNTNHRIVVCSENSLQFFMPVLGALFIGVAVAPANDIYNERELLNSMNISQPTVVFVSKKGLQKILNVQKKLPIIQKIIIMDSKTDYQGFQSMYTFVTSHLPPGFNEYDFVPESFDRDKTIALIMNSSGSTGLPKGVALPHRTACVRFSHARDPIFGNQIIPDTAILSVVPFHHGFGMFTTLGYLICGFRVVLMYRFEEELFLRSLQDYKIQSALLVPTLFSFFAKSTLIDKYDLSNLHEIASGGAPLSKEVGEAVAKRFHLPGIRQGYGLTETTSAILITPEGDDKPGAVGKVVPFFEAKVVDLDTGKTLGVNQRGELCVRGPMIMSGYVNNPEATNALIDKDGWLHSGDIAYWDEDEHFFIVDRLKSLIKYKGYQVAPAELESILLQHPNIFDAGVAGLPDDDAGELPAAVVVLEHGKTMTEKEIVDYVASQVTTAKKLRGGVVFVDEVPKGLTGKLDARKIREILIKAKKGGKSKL

O=C(O)c1cc(=O)[nH]c(=O)[nH]1
inactive: Potency [1] | Potency [2] | Potency [3] | Potency [4] | Potency [5] | Potency [6] | Potency [7] | Potency [8] | Potency [9] | Potency [10] | Potency [11] | Potency [12]

[O-]/[N+](=N\O)c1ccccc1
active: Potency [4] 48.6 µM | Potency [5] 35.3 µM and 22.4 µM
inactive: Potency [1] | Potency [2] | Potency [13] | Potency [6] | Potency [7] | Potency [14] | Potency [8] | Potency [10] | Potency [11] | Potency [12]

CCOC(=O)C(C)Oc1ccc(Oc2cnc3cc(Cl)ccc3n2)cc1 (stereo not given)
inactive: Potency [1] | Potency [2] | Potency [3] | Potency [4] | Potency [5] | Potency [6] | Potency [7] | Potency [14] | Potency [8] | Potency [12]

CC(=O)O[C@]1(C(C)=O)CC[C@H]2[C@@H]3C=C(Cl)C4=CC(=O)CC[C@]4(C)[C@H]3CC[C@@]21C
inactive: Potency [1] | Potency [2] | Potency [4] | Potency [5] | Potency [6] | Potency [7] | Potency [14] | Potency [15] | Potency [8] | Potency [11] | Potency [12]

Cc1ccc(N)c([N+](=O)[O-])c1
inactive: Potency [1] | Potency [2] | Potency [3] | Potency [4] | Potency [6] | Potency [7] | Potency [14] | Potency [15] | Potency [8] | Potency [11] | Potency [12]

COc1cc([C@H]2Oc3cc([C@H]4Oc5cc(O)cc(O)c5C(=O)[C@@H]4O)ccc3O[C@@H]2CO)ccc1O
inactive: Potency [1] | Potency [2] | Potency [5] | Potency [6] | Potency [7] | Potency [9] | Potency [10] | Potency [12]
54.3 µM (active) and inactive: Potency [8]
48.4 µM (active) and inactive: Potency [13]

NCCN
inactive: Potency [1] | Potency [2] | Potency [13] | Potency [5] | Potency [6] | Potency [7] | Potency [8] | Potency [11] | Potency [12]

C=C[C@H]1CN2CC[C@H]1C[C@H]2[C@H](O)c1ccnc2ccc(OC)cc12
inactive: Potency [1] | Potency [2] | Potency [13] | Potency [6] | Potency [7] | Potency [14] | Potency [8] | Potency [12]

CC/C=C\C/C=C\C/C=C\CCCCCCCC(=O)O
inactive: Potency [2] | Potency [3] | Potency [4] | Potency [13] | Potency [5] | Potency [6] | Potency [7] | Potency [14] | Potency [8] | Potency [11] | Potency [12]

C=C[C@H]1CN2CC[C@H]1C[C@@H]2[C@@H](O)c1ccnc2ccc(OC)cc12
inactive: Potency [1] | Potency [2] | Potency [6] | Potency [7] | Potency [14] | Potency [8] | Potency [12]

COC(=O)C(C)Oc1ccc(Oc2ncc(C(F)(F)F)cc2Cl)cc1 (stereo not given)
active: Potency [9] 78 µM
inactive: Potency [1] | Potency [2] | Potency [13] | Potency [5] | Potency [6] | Potency [7] | Potency [14] | Potency [8] | Potency [10] | Potency [11] | Potency [12]

[Na+]
inactive: Potency [1] | Potency [2] | Potency [13] | Potency [5] | Potency [6] | Potency [7] | Potency [14] | Potency [15] | Potency [8] | Potency [12]

NCCOCCO
inactive: Potency [1] | Potency [2] | Potency [5] | Potency [6] | Potency [7] | Potency [8] | Potency [9] | Potency [10] | Potency [12]

CN(Cc1cnc2nc(N)nc(N)c2n1)c1ccc(C(=O)N[C@@H](CCC(=O)O)C(=O)O)cc1
inactive: Potency [2] | Potency [3] | Potency [4] | outcome [16] | Potency [5] | Potency [6] | Potency [7] | Potency [15] | Potency [8] | Potency [11] | Potency [12]
active: Potency [14] 48.6 nM and 75 nM

CCC/C=C/C=O
inactive: Potency [1] | Potency [2] | Potency [13] | Potency [5] | Potency [6] | Potency [7] | Potency [14] | Potency [8] | Potency [11] | Potency [12]

Cc1ccc(/C(=C\CN2CCCC2)c2ccccn2)cc1
inactive: Potency [1] | Potency [2] | outcome [16] | Potency [6] | Potency [7] | Potency [8] | Potency [11] | Potency [12]

CC(=O)O[C@]1(C(C)=O)CC[C@H]2[C@@H]3C=C(C)C4=CC(=O)CC[C@]4(C)[C@H]3CC[C@@]21C
inactive: Potency [1] | Potency [2] | Potency [5] | Potency [6] | Potency [7] | Potency [8] | Potency [10] | Potency [11] | Potency [12]
active: Potency [13] 54.5 µM | Potency [9] 24.3 µM

C=CN1CCCC1=O
inactive: Potency [1] | Potency [2] | Potency [13] | Potency [5] | Potency [6] | Potency [7] | Potency [14] | Potency [15] | Potency [8] | Potency [12]

O=[Se](O)O
inactive: Potency [2] | Potency [3] | Potency [4] | viability change, negative = cytotoxic [13] -9.9% [at 19 µM] | Potency [5] | viability change, negative = cytotoxic [8] -29.3% [at 19 µM] | Potency [11] | Potency [12]
active: Potency [6] 43.3 µM | Potency [7] 48.6 µM | Potency [14] 61.2 µM and 3.3 µM | Potency [8] 30.7 µM

Cc1ccc(S(=O)(=O)NCl)cc1
inactive: Potency [1] | Potency [2] | Potency [13] | Potency [6] | Potency [7] | Potency [8] | Potency [9] | Potency [10] | Potency [11] | Potency [12]
